Measured values published in PubChem BioAssay (NCI).
Compounds without any hit were thinned out: in the full panel of roughly 83,000, 20% have a hit.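 Note: values are percent growth. 100 is the growth of untreated cells, values between 100 and 0 indicate rising inhibition; between -100 and 0 indicates cell death.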 A number with no mark means an inactive call. Active and inactive are the calls of the source. The calls were made as follows: active = growth percent below 10; inactive = the rest.

These molecules were tested on OVCAR-4 ovarian (assay: NCI-60 one-dose screen, 48 h (100 = growth as untreated, 0 = no growth, -100 = all killed)). Details: 10 µM.

SMILES	growth
CSc1[nH]c(=O)ncc1F	102%
COc1ccc(-c2cc(-c3cc(-c4ccc(OC)cc4)nc(N)n3)nc(N)n2)cc1	99.6%
Cc1cc(N)c(S(=O)(=O)O)c(N)c1	103%
COc1ccccc1NC(=O)C1=C(C)NC(C)=C(C(=O)Nc2ccccc2OC)C1c1cccc([N+](=O)[O-])c1	70.2%
C=CCNc1nnc(C)s1	113%
COC(=O)C(C)Oc1ccc(OC#N)cc1 (stereo unspecified)	95.8%
CCc1nn(Cc2ccccc2)c2nc(C)c(CCc3ccccc3)c(Cl)c12	86.2%
c1c(-c2cc(C3CC3)[nH]n2)n[nH]c1C1CC1	109%
O=C(CCNNC(=O)c1ccncc1)NCc1ccccc1	96.3%
CC(=O)Nc1cccc(Cl)c1C	109%
CCOC(=O)/C(C#N)=C/c1cccc(C)c1	104%
CC(C(=O)O)(C1CCCCC1)C1(O)CCCCC1 (stereo unspecified)	108%
CN(C)c1ccc2oc(=O)c3ccccc3c2c1	69.2%
O=C(OCC(O)C1OC(c2ccccc2)OC(COC(=O)c2ccccc2)C1O)c1ccccc1 (stereo unspecified)	93.2%
O=C(O)c1ccc(S(=O)(=O)O)cc1	104%
OC1CCCc2ccccc21 (stereo unspecified)	99.2%
CCCCCCCCCCCCCC(=O)Oc1ccc[nH]c1=O	102%
COc1cc2c(cc1OC)[C@H](C(=O)O)[C@@H](c1ccc(OC(C)C)c(OC)c1)N(C)C2=O	100%

SMILES	growth
COC(=O)Nc1nc2ccc(C(=O)c3ccc(F)cc3)cc2[nH]1	55.5%
Nc1ccccc1SC(CC(=O)c1ccccc1)c1c(Cl)cccc1Cl (stereo unspecified)	66%
CC1=CC(=O)c2ccccc2C1=O	112%
O=C(Nc1ccccc1)OCCc1ccccc1	91.4%
COc1ccccc1N1CCN(C(=S)Nc2ccccc2)CC1	108%
O=C1OC(c2ccc(F)cc2)CC1CN1CCOCC1 (stereo unspecified)	101%
CCCNC(=O)c1ccc(S(N)(=O)=O)cc1	84.3%
COC(=O)CCCCC1=CCC2C(=O)C=C(O)C2C1 (stereo unspecified)	103%
CCOC(=O)CCCS(C)(=O)=O	103%
Nc1ccc(NC(=O)c2cccc(N)c2)cc1	104%
CCOC(=O)c1cc(/C=C/c2ccc(Cl)cc2Cl)on1	76%
O=[N+]([O-])c1ccccc1S(=O)c1ccccc1[N+](=O)[O-]	67%
COc1cccc(Sc2ccc([N+](=O)[O-])c3no[n+]([O-])c23)c1	67.5%
O=C(NC1CCCCC1)OCc1c(COC(=O)NC2CCCCC2)c(-c2ccc(Cl)c(Cl)c2)n2c1CCC2	11.5%
O=C1OC(=O)C2C1C1(Cl)C(Cl)=C(Cl)C2(Cl)C2C(=O)OC(=O)C21 (stereo unspecified)	101%
c1ccc(Cc2ccccc2)cc1	109%
COc1ccc2c(NCCCCCCCCNc3c4ccccc4nc4cc(OC)ccc34)c3ccccc3nc2c1	-96.6% (active)
CCCC(=O)c1cc(C)ccc1OC	106%
